Assay results taken from PubChem BioAssay (NCI).
Compounds without any hit were thinned out: in the full panel of roughly 83,000, 20% have a hit.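 In brief: 96-well plates, 48 h treatment, single concentration, percent growth endpoint.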 Unmarked numbers belong to inactive results. Active and inactive are the calls of the source. Rule for the calls: active = growth percent below 10; inactive = the rest.

What was measured:
Test in all cases: NCI-60 one-dose screen, 48 h (100 = growth as untreated, 0 = no growth, -100 = all killed)
Details in all cases: 10 µM unless noted
[1] = system: DU-145 prostate
[2] = system: K-562 leukemia
[3] = system: MALME-3M melanoma
[4] = system: MDA-MB-231 breast
[5] = system: RXF 393 renal
[6] = system: SF-268 CNS
[7] = system: SF-295 CNS
[8] = system: SF-539 CNS
[9] = system: UACC-257 melanoma
[10] = system: M14 melanoma
[11] = system: HCT-15 colon
[12] = system: HT29 colon
[13] = system: SNB-75 CNS
[14] = system: SNB-19 CNS
[15] = system: U251 CNS
[16] = system: PC-3 prostate
[17] = system: UACC-62 melanoma
[18] = system: LOX IMVI melanoma
[19] = system: SK-MEL-28 melanoma
[20] = system: SK-MEL-5 melanoma

SMILES	growth [1]	growth [2]	growth [3]	growth [4]	growth [5]	growth [6]	growth [7]	growth [8]	growth [9]	growth [10]	growth [11]	growth [12]	growth [13]	growth [14]	growth [15]	growth [16]	growth [17]	growth [18]	growth [19]	growth [20]
Cc1cccc(Cc2cnc(NC(=O)c3ccc4nnsc4c3)s2)c1	74%	39.4%	95.3%	111%	97.5%	89.9%	93.7%	91%	95.4%	64.6%	68.6%	82.8%	105%	96.1%	88.7%	66.1%	35.3%	34.6%	103%	–
C[C@]12CC[C@@H]3c4cc(OC(F)F)c(O)cc4CC[C@H]3[C@@H]1CC[C@@H]2OS(N)(=O)=O	9.56% (active)	14.1%	27.1%	50.9%	19.1%	58.3%	12.8%	5.62% (active)	71.8%	17.6%	26.6%	–	-8.09% (active)	51%	30%	26.7%	48%	40.4%	–	0.18% (active)
CCCCCS(=O)(=O)Nc1ccc(C(=O)O)cc1	103%	104%	98.2%	106%	114%	101%	110%	102%	95%	101%	109%	–	92.3%	106%	92.8%	102%	98.8%	99.9%	111%	100%
O=C(O)c1ccc2c(c1)CCC2	118%	91.3%	106%	117%	120%	111%	103%	105%	105%	101%	104%	–	107%	103%	104%	106%	113%	97%	112%	–
CC(=O)c1nc(Nc2ccc(C)cc2)sc1C	102%	97.6%	113%	91.3%	96.2%	91%	104%	101%	92.1%	97.1%	94.1%	–	75%	93.1%	95.8%	93.1%	98.6%	100%	95.2%	98.6%
COC(=O)[C@H](CSC)N(C)C(=O)[C@@H]1CSSC[C@@H](NC(=O)c2nc3ccccc3cc2O)C(=O)NCC(=O)N1C	77.6%	48.8%	96.7%	81.3%	101%	79.2%	114%	87.2%	76.1%	46.2%	99.1%	–	132%	92.7%	91.2%	72.7%	60%	48.3%	83.4%	38%
CCN(CC)c1ccc(C(=O)c2ccc(N(CC)CC)cc2)cc1	20.2%	14.7%	67.2%	18.4%	-36.5% (active)	45.6%	11%	0.464% (active)	76.2%	0.748% (active)	27.4%	–	-11.9% (active)	38.7%	20.8%	26.4%	37.6%	32.6%	51.3%	23.7%
O=C1CCC2=C3C4CCCCC4C(=O)C4CCCC(OC2C1)C34 (stereo unspecified)	0.534% (active)	5.63% (active)	-33% (active)	28%	-80.8% (active)	3.25% (active)	33.4%	4.64% (active)	28.8%	–	4.39% (active)	85.6%	43.1%	34.1%	4.33% (active)	46.7%	50.3%	1.47% (active)	52%	-77.9% (active)
OC(COc1ccccc1Cl)COc1ccccc1Cl	116%	100%	96.8%	101%	96.7%	97.3%	104%	95.5%	120%	93.2%	86.1%	–	85.4%	108%	91.5%	95.9%	92%	85.3%	94.2%	96.8%
C=C1C(=O)O[C@H]2[C@H]1CC/C(COC(=O)C(=O)c1c[nH]c3ccc(OC)cc13)=C\CC[C@@]1(C)O[C@@H]21	-89.8% (active)	-7.42% (active)	-71.4% (active)	-64.8% (active)	-93.1% (active)	-53.2% (active)	33.1%	-97.4% (active)	-93.9% (active)	-79.1% (active)	-49.8% (active)	–	-88.4% (active)	-17.6% (active)	-97.8% (active)	-70% (active)	-76.6% (active)	-77.4% (active)	-75.3% (active)	–
CCCCn1c(=O)c2c(nc(NCCc3ccc(O)c(O)c3)n2CCC)n(CCCC)c1=O	74.8%	37.7%	101%	58.6%	66.3%	74.6%	94.7%	87.7%	89.6%	75.9%	39.4%	–	68.8%	92.3%	77.2%	43.9%	86.2%	57.4%	86.9%	83.1%
CCN1C(=O)N(CC)C2Nn3c(s/c(=C4\C(=O)N(C)c5ccccc54)c3=O)=NC21 (stereo unspecified)	18.1%	14.9%	48.3%	43.6%	-17.4% (active)	55.5%	52.2%	9.32% (active)	61.8%	13.1%	29.7%	–	9.74% (active)	56.5%	39.7%	27.8%	51%	55.9%	59.3%	–
CCCCCCCOc1c(OC)cc(C2CC(=O)Nc3c2c(C)nn3-c2nc3ccccc3[nH]2)cc1OC (stereo unspecified)	29.6%	21%	-51.5% (active)	-66.3% (active)	-40.1% (active)	-9.44% (active)	-57.4% (active)	-88.5% (active)	10.1%	–	0.5% (active)	-2.41% (active)	-31.5% (active)	16.1%	-58.2% (active)	12%	-49.2% (active)	-89.2% (active)	–	-83.7% (active)
Nc1nc(N)c2c(n1)NC(c1ccccc1)C1CCc3ccccc3C1=N2 (stereo unspecified)	49.1%	12.1%	15.3%	64.6%	84.7%	62.7%	17%	47.8%	19.7%	53.2%	39%	–	54.7%	67.2%	37.1%	40.8%	49.3%	44.5%	76.4%	-23.3% (active)
